High-throughput results deposited in PubChem BioAssay by Broad Institute.
MLL AF4-AF9 inh: inhibitors of AF4 peptide binding to AF9, primary screen, biochemical, AlphaScreen, biotin-AF4 peptide, FLAG-AF9, single point | Protein AF-9 (Homo sapiens), P42568 | inhibition, % at 10 µM | 350,000 tested, 0.47% active | AID 651704, 2012;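 active = every replicate reaching a set inhibition limit, whatever the replicate mean, cut at about 25% in these data; inconclusive = mean inhibition reaches that limit but some replicates miss it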;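 note: 0% = plate neutral control median and 100% = total signal loss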
Target sequence (P42568 whole entry, looked up): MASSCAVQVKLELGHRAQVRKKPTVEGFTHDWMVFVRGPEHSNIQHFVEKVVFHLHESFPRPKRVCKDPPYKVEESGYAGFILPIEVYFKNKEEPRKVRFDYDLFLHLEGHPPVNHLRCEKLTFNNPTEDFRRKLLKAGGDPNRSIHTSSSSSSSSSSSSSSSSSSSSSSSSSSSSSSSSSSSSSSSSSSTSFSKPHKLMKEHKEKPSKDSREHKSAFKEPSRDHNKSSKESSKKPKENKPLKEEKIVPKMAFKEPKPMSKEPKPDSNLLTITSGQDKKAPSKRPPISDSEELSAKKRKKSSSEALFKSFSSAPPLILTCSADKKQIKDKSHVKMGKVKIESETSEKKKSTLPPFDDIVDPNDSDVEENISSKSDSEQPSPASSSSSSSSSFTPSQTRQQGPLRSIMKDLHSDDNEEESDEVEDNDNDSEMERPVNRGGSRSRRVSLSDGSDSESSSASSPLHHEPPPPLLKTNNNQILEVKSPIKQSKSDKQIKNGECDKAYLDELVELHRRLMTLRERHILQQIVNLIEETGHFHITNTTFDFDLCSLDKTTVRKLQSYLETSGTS
DENV2 CPE rescue: inhibitors of DENV2 cytopathic effect, primary screen, cell-based, plate reader, single concentration | DENV2-infected cells, cytopathic effect rescue | CPE inhibition, % at 9.99 µM | 350,000 tested, 1.7% active | AID 651640, 2012; in the data active = CPE inhibition above about 20%, passing the limit was not always enough; inconclusive = no clear call, values can overlap the other calls; tested in BHK-21 cells;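 note: 0% = median of neutral control wells and 100% = median of positive control wells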
FGF22 binding: binders of human FGF22 protein, primary screen, FGF22 synaptogenesis inhibitor project, biophysical, thermal shift, single point | Fibroblast growth factor 22 (Homo sapiens), Q9HCT0 | recombinant FGF22 thermal shift, SYPRO orange fluorescence; percent of sucrose octasulfate shift, DMSO zero | activity (Tm shift, normalised), % at 9.99 µM | 340,000 tested, 1.5% active;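 active = mean Tm shift, scaled 0 neutral to 100 positive control, at about 1.3% or above, every replicate too, limit read from the data; inconclusive = no clear call, values can overlap the other calls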
RAD52 inh: RAD52 DNA annealing inhibitors, primary screen, biochemical, FRET, single point, set 2; inhibition, % at 18.7 µM; recombinant RAD52 DNA annealing, FRET fluorescence; AID 651710, 2012; 360,000 tested, 0.46% active;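 active = every replicate showing at least 50% inhibition; inconclusive = mean inhibition at least 50% but not in every replicate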
ERAP1 HTS inh: human ERAP1 aminopeptidase inhibitors, primary screen, biochemical, single point, plate reader; Endoplasmic reticulum aminopeptidase 1 (Homo sapiens), Q9NZ08; recombinant ERAP1, Leu-AMC fluorescence, 60 min; inhibition, % at 10.7 µM; 340,000 tested, 0.15% active; AID 652197, 2013;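 active = mean replicate inhibition of at least 30%, or all replicates individually reaching that 30% level; inactive = mean below 30% and not every replicate reaching it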;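 note: 0% = neutral control wells and 100% = L-leucinethiol positive control wells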
* hit, by the source's call; ? = inconclusive; . = no result given. The list is not random: actives were taken first. Their share in the collection is about 4%.

SMILES | MLL AF4-AF9 inh | DENV2 CPE rescue | FGF22 binding | RAD52 inh | ERAP1 HTS inh
CCCCNCCCOc1ccc(C)cc1Br | 1 | 13 | 44* | 1 | -1
COc1ccc(-c2csc(=Nc3ccccc3)n2CCO)cc1 | 38* | -3 | 0 | 4 | -1
COC(=O)c1cc(F)c(-n2cncn2)c(F)c1 | 1 | 2 | 1 | -13 | 2
Cc1ccc(S(=O)(=O)N(C)C[C@@H]2OCCCC[C@@H](C)Oc3ccc(NS(=O)(=O)c4c(C)noc4C)cc3C(=O)N([C@H](C)CO)C[C@@H]2C)cc1 | 2 | -2 | 0 | -119 | -2
CCNC(=O)N(CC)C[C@H]1N[C@@](C)(C(=O)OC)[C@H]2C(=O)N(C)C(=O)[C@@H]12 | -9 | 46* | 0 | 6 | -5
C=C(C)CN(CC)C(=O)CSc1nc(O)cc(=O)n1C1CCCC1 | -2 | -1 | 43* | -24 | 5
Cc1cccc(S(=O)(=O)N[C@H]2CC[C@@H](CCNC(=O)c3cnccn3)O[C@@H]2CO)c1 | 0 | -2 | 0 | -10 | 0
Cc1noc(C)c1NC(=O)Nc1ccc2c(c1)C(=O)N([C@H](C)CO)C[C@H](C)[C@@H](CN(C)S(=O)(=O)c1ccc(F)cc1)O2 | -3 | 14 | 0 | 6 | 1
CC(C)c1ccc2c(c1)C(N1CCNCC1)Cc1ccc(F)cc1S2 (centres undefined) | 12 | -14 | 0 | 2 | 0
O=C(Cc1ccc(Br)cc1)OCC(=O)N1CCCCCC1 | 2 | -2 | 43* | -15 | 4
COc1cccc(NC(=O)c2nn(C)c(C(=O)Nc3cccc(OC)c3)c2[N+](=O)[O-])c1 | -3 | -4 | 0 | -6 | 0
Cc1ccccc1S(=O)(=O)N1CC(=O)N2[C@@H](CO)[C@H](c3ccc(C#CC4CC4)cc3)[C@@H]2C1 | -3 | ? | . | -34 | 1
O=C(NC[C@@H]1CC[C@H]2[C@H](CN2Cc2cc(-c3ccccc3)on2)O1)c1ccc2c(c1)OCO2 | -4 | -2 | . | . | .
C[C@@H]1CN([C@@H](C)CO)C(=O)Cc2cc(NC(=O)Cn3cnnn3)ccc2O[C@H]1CN(C)C | -3 | 0 | 0 | -12 | -2
C[C@H]1CN([C@@H](C)CO)C(=O)Cc2cc(NS(=O)(=O)c3cccs3)ccc2O[C@H]1CN(C)Cc1ccc(-c2ccccc2)cc1 | 2 | -21 | 0 | -27 | 0
Cc1ccc(OCc2ccc(-c3ccccc3)cc2)c([N+](=O)[O-])n1 | -1 | 36* | 0 | -19 | 0
C[C@@H]1CCCCO[C@@H](CN(C)CC2CCCCC2)[C@H](C)CN([C@H](C)CO)C(=O)c2cc(NC(=O)c3ccccc3)ccc2O1 | 27* | . | 1 | 13 | 1
COCC(=O)Nc1ccc2c(c1)C(=O)N(C)C[C@H](OC)[C@H](C)CN(Cc1ccccc1)[C@@H](C)CO2 | 8 | -9 | 0 | 3 | 3
Cc1noc(C)c1C(=O)N1CCC1(C)C(=O)NS(=O)(=O)Cc1cccc(Cl)c1 (centres undefined) | 2 | 4 | 44* | 1 | 6
O=C(Nc1ccc(OCc2ccccc2)cc1)c1ccccc1 | -2 | -7 | 0 | -13 | 16
C[C@H]1CN([C@@H](C)CO)S(=O)(=O)c2ccc(-c3ccncc3)cc2O[C@@H]1CN(C)Cc1cccnc1 | -4 | -5 | 0 | 4 | 0
O=C(C[C@H]1CC[C@H](NC(=O)c2ccncc2)[C@H](CO)O1)NCc1ccncn1 | -16 | 3 | . | 7 | 0
CN(C)S(=O)(=O)c1cccc(-c2csc(N/N=C/c3ccco3)n2)c1 | . | -1 | 0 | -23 | -1
CCN1CCN(CCNC(=O)c2ccc(/C=C3\Sc4ccccc4N(Cc4ccccc4F)C3=O)cc2)CC1 | 21 | -7 | 0 | 85* | .
C[C@@H]1CN([C@H](C)CO)C(=O)c2cccc(NC(=O)C3CCOCC3)c2O[C@@H]1CN(C)CC1CCCCC1 | -1 | 13 | 0 | -7 | -5
SMILES | MLL AF4-AF9 inh | DENV2 CPE rescue | FGF22 binding | RAD52 inh | ERAP1 HTS inh
CC(=O)Oc1ccc(C2=Cc3ccc(OC(C)=O)cc3OC2C)cc1 (centres undefined) | -53 | -3 | 43* | -11 | 3
CN1c2ccc(-c3ccccc3)cc2[C@H]2[C@H](CCN2C(=O)Cc2ccccc2)[C@@H]1CO | -1 | -10 | 0 | -7 | -3
CCCc1cn(CC[C@H]2CC[C@@H](NS(=O)(=O)c3ccccc3Cl)[C@H](CO)O2)nn1 | 6 | 0 | 0 | -7 | 4
Oc1ccccc1C=NNC(=S)Nc1ccc(F)cc1 | ? | -5 | 0 | -25 | 0
Cc1ccc(-c2ccc3c(c2)O[C@H](CN(C)Cc2ccccn2)[C@@H](C)CN([C@@H](C)CO)S3(=O)=O)cc1 | 7 | 14 | -1 | 3 | -3
COc1ccc2ccccc2c1/C=N/NC(=O)c1ccccc1F | 1 | 44* | 0 | -9 | -1
Cc1cc(=O)[nH]c(NN=C2CCC(C(C)(C)C)CC2)n1 (centres undefined) | -6 | 4 | 44* | -3 | -5
COc1cccc(N2CC(=O)N(c3cccc(OC)c3)CC2=O)c1 | -16 | 5 | 44* | -6 | -4
C[C@@H]1CN([C@H](C)CO)C(=O)Cc2cc(NC(=O)Nc3ccccc3)ccc2O[C@H]1CN(C)S(=O)(=O)c1cn(C)cn1 | -2 | 62* | 0 | 10 | 2
COc1ccc(N2CCN(C(=O)Cc3csc(NC(=O)Nc4ccccc4OC)n3)CC2)cc1 | 3 | 4 | -1 | -106 | 0
OCCC1CN(CCCn2cccn2)CCN1Cc1ccccc1 (centres undefined) | 1 | 3 | 43* | -5 | 7
CN1CCN(C(=O)C[C@H]2CC[C@H](NC(=O)Cc3ccccn3)[C@H](CO)O2)CC1 | -4 | 1 | 0 | 5 | 2
Cc1cc(=O)oc2c(CN3CCCC3)c(O)ccc12 | -1 | -4 | 0 | -12 | 41*
CN(C)c1ccc(CNc2ccc3c(c2)ncn3C(C)(C)C)cc1 | 35* | -6 | 0 | -14 | 4
COc1ccccc1-c1ccc2n(c1=O)C[C@@H]1[C@@H](CO)[C@H](C(=O)N3CCCCC3)[C@H]2N1CC1CC1 | 1 | -9 | 0 | -8 | 0
Cc1ccc(-c2ccc(CN3C(C(C)C)C(=O)N(Cc4cn(Cc5ccco5)nn4)CCS3(=O)=O)cc2)cc1 (centres undefined) | -2 | 28* | 0 | -31 | -3
O=C(C[C@H]1C=C[C@@H](NC(=O)Nc2ccc(F)cc2)[C@H](CO)O1)NCc1cccc(F)c1 | -2 | -3 | 0 | 6 | -1
CNC[C@H]1OCCCC[C@@H](C)Oc2ccc(NC(=O)C3CCCCC3)cc2C(=O)N([C@H](C)CO)C[C@H]1C | 3 | 0 | 0 | -61 | -1
O=C(c1ccc(NS(=O)(=O)c2cccc3cccnc23)cc1)N1CCCCC1 | -2 | 0 | 44* | -6 | -3
